High-throughput results from PubChem BioAssay.
Most compounds without a hit are left out; they make up all but 12% or so of the library.
PLK1 PBD block: PLK1 (human) polo-box domain binding inhibition | Potency, µM, for the others: max response, negative = inhibition, usual class: inhibitors | 360,000 tested, 2.8% active | Plk1 PBD binding of FITC phosphopeptide, fluorescence polarization; also: series mostly up to about 57 µM; % is scaled to controls: 0 for no effect and ±100 for the full control effect; nearly all actives have a fitted effect of over 65% in size
JMJD2A Tudor inh: JMJD2A Tudor domain (human) inhibition; AlphaScreen JMJD2A-Tudor / H3K4me3 peptide binding; AID 504339; O75164; Potency, µM (top dose mostly 114 µM), inactives show at the top dose activity change, negative = inhibition, usual class: inhibitors; 390,000 tested, 4.4% active; also: % is scaled to controls: 0 for no effect and ±100 for the full control effect; nearly all actives have a fitted effect of over 50% in size
Sfp inh: Sfp phosphopantetheinyl transferase inhibition; Q9F4F7; Biochemical Sfp PPTase activity, qHTS; Potency, µM, for the others: largest response in the series, negative = inhibition, usual class: inhibitors; 310,000 tested, 3.5% active; AID 1490;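 also: the enzyme is Sfp with the accession as filed and its product quenches rhodamine fluorescence; 0% = enzyme reaction without inhibitor and -100% = no enzyme wells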
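After 15 min at room temperature with compound, 15 nM Sfp received 5 uM rhodamine-CoA plus 12.5 uM BHQ-2-ybbR (50 mM Hepes pH 7.6, 10 mM MgCl2). Rate came from the fluorescence difference over 30 min, ex 525/em 598 nm.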
G9a block: inhibitors of human histone lysine methyltransferase G9a; Q96KQ7; G9a H3K9 monomethylation, AlphaScreen, 2 h; Potency, µM (top dose mostly 102 µM), for the others: at the highest dose activity, negative = inhibition, usual class: inhibitors; 350,000 tested, 8.8% active; also: % is scaled to controls: 0 for no effect and ±100 for the full control effect; nearly all actives have a fitted effect of over 75% in size
Target sequence (Q96KQ7 913-1193 limits assumed): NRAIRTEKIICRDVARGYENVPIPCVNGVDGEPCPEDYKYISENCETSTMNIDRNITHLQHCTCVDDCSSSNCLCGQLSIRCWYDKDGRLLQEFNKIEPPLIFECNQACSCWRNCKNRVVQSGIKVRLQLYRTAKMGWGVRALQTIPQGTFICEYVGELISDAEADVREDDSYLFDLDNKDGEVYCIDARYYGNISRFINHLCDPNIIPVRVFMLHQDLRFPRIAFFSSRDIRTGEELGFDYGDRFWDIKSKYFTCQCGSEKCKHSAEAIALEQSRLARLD
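AlphaScreen detection with an anti-monomethyl H3K9 antibody quantified product after a 2 h room-temperature reaction containing 500 nM biotinylated H3K9 peptide, 20 µM SAM and 20 nM enzyme, which had been preincubated 15 min with compound.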
HP1b binding inh: HP1-beta chromodomain-methylated histone interaction inhibition. AlphaScreen HP1-beta / biotin-H3K9me3 peptide binding. P83916. 390,000 tested, 0.56% active. Potency, µM (doses to about 114 µM), without a hit: at the top dose activity change, negative = inhibition, most hits filed as inhibitors; also: nearly all actives have a fitted effect of over 70% in size
Target sequence (P83916 whole entry, looked up): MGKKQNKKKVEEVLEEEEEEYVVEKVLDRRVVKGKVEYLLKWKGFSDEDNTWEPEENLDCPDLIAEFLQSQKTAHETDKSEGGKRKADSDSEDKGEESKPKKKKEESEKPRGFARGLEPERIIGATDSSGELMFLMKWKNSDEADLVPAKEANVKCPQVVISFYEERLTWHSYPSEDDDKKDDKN
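HP1-beta protein (50 nM final) preincubated 30 min at room temperature with biotinylated H3(1-18)K9me3 peptide (50 nM) in PBS pH 7.4, 0.01% Tween-20, then compound added for 30 min. AlphaScreen streptavidin donor/nickel chelate acceptor beads (10 ug/mL final), 30 min dark, luminescence read.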
BAZ2B block: blocks human BAZ2B; Q9UIF8; AlphaScreen BAZ2B-H3K14Ac peptide displacement; Potency, µM (doses to about 114 µM), without a hit: at the top dose activity change, negative = inhibition, actives largely listed as inhibitors; 360,000 tested, 4.4% active; also: % is scaled to controls: 0 for no effect and ±100 for the full control effect; nearly all actives have a fitted effect of over 60% in size
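Compounds, titrated to a top concentration of 110 uM, were incubated 30 min at room temperature with preformed BAZ2B/acetyl-K14 H3 peptide complex (50 nM each). Proximity signal was measured by AlphaScreen after 20 min with beads.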
* = called active by the depositor; [ ] = another dose, or the depositor's remark. Calls follow the shape of the dose curve; as a rule, active = well fitted curve in the direction sought with a large enough effect; inconclusive = small, poorly fitted or top-dose-only effect, or another doubt; inactive = no such curve, though single readings can be large; an effect the other way counts as inactive or inconclusive. Potency is read from the fitted curve at half-maximal effect.

For Cc1ccc(Cl)cc1NC(=O)C1CC(=O)Nc2ncnn21 (stereo not given) the results were PLK1 PBD block -1%, JMJD2A Tudor inh -4%[11.4 µM], Sfp inh 7%, G9a block 50µM*, HP1b binding inh 46% and BAZ2B block -22%.
Cc1ccc(C2/C(=C(/O)c3ccc(Br)cc3)C(=O)C(=O)N2Cc2ccco2)o1 (stereo not given) was read as PLK1 PBD block -28%, JMJD2A Tudor inh inconclusive, Sfp inh 3.5µM*, G9a block 15%[59 µM], HP1b binding inh 9% and BAZ2B block 1%.
`CC1(C)NC(=O)N(CC(=O)OCC(=O)Nc2cccc(S(N)(=O)=O)c2)C1=O` gave PLK1 PBD block -8%, JMJD2A Tudor inh 0%, Sfp inh 18%, G9a block 6%[12.7 µM], HP1b binding inh 69% and BAZ2B block 1%.
Cc1ccccc1C=O was read as PLK1 PBD block -2%, JMJD2A Tudor inh -1%, G9a block -5%[0.501 µM], HP1b binding inh 46% and BAZ2B block -3%.
Screening O=C(Nc1cccc(Cl)c1)C(Cc1ccccc1)n1cccc1 (stereo not given) returned JMJD2A Tudor inh -9%, G9a block -2%[59 µM], HP1b binding inh 16% and BAZ2B block 0%.
CCOC(=O)c1c(NC(=O)COC)sc2c1CCCC2 was read as PLK1 PBD block -10%, JMJD2A Tudor inh -16%, Sfp inh 7%, G9a block 6%[12.7 µM], HP1b binding inh 27% and BAZ2B block 8%.
`Nc1c(Cl)ncnc1Nc1ccc(C(=O)O)cc1` gave PLK1 PBD block -6%, JMJD2A Tudor inh 13µM* and HP1b binding inh 28%.
`Cc1nc2c(C(=O)N3CCOCC3)cnn2c(C)c1Cc1cccc(Cl)c1` gave Sfp inh 10%, G9a block 50µM* and BAZ2B block -22%.
Screening Cc1cccc(C(=O)Nc2c(C(=O)NCc3ccc(Cl)cc3)sc3nc(C)cc(C)c23)c1 returned JMJD2A Tudor inh -9%, G9a block 14%[59 µM], HP1b binding inh 17% and BAZ2B block -12%.
O=C(CCCN1C(=O)c2ccccc2C1=O)Nc1nncs1 was read as PLK1 PBD block -2%, JMJD2A Tudor inh -3%, Sfp inh 27%, G9a block 1%, HP1b binding inh 21% and BAZ2B block -5%.
Screening COc1ccc(CCN(C)C(=S)Nc2ccc(SC(F)F)cc2)cc1OC returned PLK1 PBD block -7%, JMJD2A Tudor inh -22%, Sfp inh 8%, G9a block 18%, HP1b binding inh 4% and BAZ2B block -27%.
Screening O=C(Nc1ccc(N2CCOCC2)cc1)c1cc2c(s1)CCCCC2 returned PLK1 PBD block -15%, JMJD2A Tudor inh 79µM*, Sfp inh 6%, G9a block 32µM*, HP1b binding inh inconclusive and BAZ2B block inconclusive.
CC(=O)Nc1ccc(OC(F)(F)C(F)F)c(NC(C)=O)c1 was read as PLK1 PBD block -10%, JMJD2A Tudor inh -12%, Sfp inh 22%, G9a block -9%, HP1b binding inh 8% and BAZ2B block inconclusive.
Screening CC(=O)c1ccc(NC(=O)Nc2sc3nc4n(c(=O)c3c2C)CCC(C)CC4)cc1 (stereo not given) returned JMJD2A Tudor inh -21%, G9a block -35%[59 µM], HP1b binding inh 21% and BAZ2B block -15%.
Cn1nccc1C(=O)Nc1ccc(OC(=O)c2ccnn2C)cc1 was read as PLK1 PBD block -11%, JMJD2A Tudor inh -8%, Sfp inh 12%, G9a block 1.6µM*, HP1b binding inh 32% and BAZ2B block -6%.
COc1ccccc1OCc1nc2ccccc2[nH]1 was read as PLK1 PBD block 1%, JMJD2A Tudor inh -4%, Sfp inh 4%, G9a block 14%[59 µM], HP1b binding inh 24% and BAZ2B block -6%.
For CCN(CC)c1ccc(NC(=O)c2cccnc2)cc1 the results were PLK1 PBD block 1%, JMJD2A Tudor inh -25%, Sfp inh -15%, G9a block 10µM*, HP1b binding inh 9% and BAZ2B block inconclusive.
Screening N#CCC(=O)c1sccc1-n1cccc1 returned PLK1 PBD block inconclusive, JMJD2A Tudor inh -19%[57.1 µM], Sfp inh 11%, G9a block 13µM*, HP1b binding inh -3% and BAZ2B block 79µM*.
`C=CCNC(=S)N/N=C(\C)c1ccccn1` gave PLK1 PBD block -10%, JMJD2A Tudor inh 45µM*, Sfp inh 79µM*, G9a block -2%, HP1b binding inh 31% and BAZ2B block 4.5µM*.
Screening N#Cc1c(SCC(=O)Nc2ccc(C(F)(F)F)cc2)sc2c(O)cc(=O)[nH]c12 returned PLK1 PBD block -18%, JMJD2A Tudor inh -21%, Sfp inh inconclusive, G9a block inconclusive, HP1b binding inh 11% and BAZ2B block 3%.
Screening CCCCc1ccc(-n2c(Cc3cccs3)n[nH]c2=S)cc1 returned PLK1 PBD block -16%, JMJD2A Tudor inh inconclusive, Sfp inh -10%, G9a block 1.8µM*, HP1b binding inh -19% and BAZ2B block inconclusive.
`O=C(O)C1CCCCC1C(=O)NC1C2CC3CC(C2)CC1C3` (stereo not given) gave PLK1 PBD block -5%, JMJD2A Tudor inh 1%, Sfp inh 23%, HP1b binding inh 52% and BAZ2B block -3%.
`COc1ccc(C2C(C(=O)NCc3ccccn3)CCC(=O)N2c2cc(OC)c(OC)c(OC)c2)cc1` (stereo not given) gave PLK1 PBD block 2%, JMJD2A Tudor inh 2%, Sfp inh 11%, G9a block 5%, HP1b binding inh 37% and BAZ2B block -3%.
`S=c1[nH]nc(-c2ccccn2)n1/N=C/c1ccc(Cl)cc1` gave PLK1 PBD block -27%, JMJD2A Tudor inh 5.6µM*, Sfp inh 11%, G9a block 2.2µM*, HP1b binding inh 0% and BAZ2B block 18µM*.
Screening CCCc1nc2sc3ccccc3c(=O)c2c(=O)n1Cc1ccco1 returned PLK1 PBD block -26%, JMJD2A Tudor inh -28%[57.1 µM], Sfp inh 28µM*, G9a block inconclusive, HP1b binding inh 15% and BAZ2B block inconclusive.
Screening O=C(COC(=O)COc1ccccc1Cc1ccccc1)Nc1cccnc1Cl returned PLK1 PBD block -7%, JMJD2A Tudor inh 4%, Sfp inh 0%, G9a block -40%[59 µM], HP1b binding inh 62% and BAZ2B block -7%.
`CCOC(=O)c1c(NC(=O)c2cc(C)on2)sc(C)c1C` gave JMJD2A Tudor inh 5%, G9a block 3.2µM*, HP1b binding inh -16% and BAZ2B block 6%.
CCCN(CC(=O)Nc1ccc(F)c(F)c1F)C(=O)c1ccc(N2CCCC2=O)cc1 was read as PLK1 PBD block -5%, JMJD2A Tudor inh -11%, G9a block 9%[12.7 µM], HP1b binding inh 28% and BAZ2B block -5%.
For CCOC(=O)c1[nH]c2cc(OC)c(OC)cc2c1NC(=O)CN1CCN(c2ccc(OC)cc2)C(C)C1 (stereo not given) the results were Sfp inh 8%, G9a block 22µM* and BAZ2B block 45µM*.
